High-throughput results from PubChem.
15-hLO inh: inhibitors of human 15-lipoxygenase (ALOX15). Potency, µM (series often up to 57.1 µM), without a hit: at the highest dose activity change, negative = inhibition, hits mostly inhibitors. purified 15hLO-1, xylenol orange hydroperoxide absorbance. P16050. AID 887. hit rate 1.4% among 74,000; further: on the % scale 0 is the no-effect control and ±100 the full control effect; nearly all actives have a fitted effect of over 55% in size
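Compounds were preincubated 15 min at room temperature with 40 nM purified human enzyme (25 mM Hepes pH 7.5, 0.01% Triton X-100); 50 uM arachidonic acid reacted 6 min. Fe-xylenol orange detection, 30 min, absorbance ratio 573/405 nm.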
15-hLO-2 inh: blocks human 15-lipoxygenase 2 activity; O15296; purified 15hLO-2, xylenol orange hydroperoxide absorbance; Potency, µM (series often up to 57.1 µM), without a hit: at the highest dose activity change, negative = inhibition, hits mostly inhibitors; hit rate 0.56% among 110,000; AID 881; further: on the % scale 0 is the no-effect control and ±100 the full control effect; nearly all actives have a fitted effect of over 60% in size
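Screening format was qHTS against 50 nM purified 15hLO-2 in Hepes pH 7.5 with detergent. Activity follows hydroperoxide formation from 45 uM arachidonic acid, measured as 573:405 nm absorbance ratio of the ferric-xylenol orange complex.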
Casp1 inh: caspase-1 (human) inhibition, allosteric or competitive; P29466; Caspase-1 enzyme, Ac-WEHD-AFC fluorogenic rate; Potency, µM (series often up to 57.5 µM), for inactives: top-dose activity change, negative = inhibition, most hits filed as inhibitors; hit rate 0.03% among 75,000; AID 900;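 further: plate controls were vehicle for no effect and no substrate for full effect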
Target sequence (P29466 120-297 limits assumed): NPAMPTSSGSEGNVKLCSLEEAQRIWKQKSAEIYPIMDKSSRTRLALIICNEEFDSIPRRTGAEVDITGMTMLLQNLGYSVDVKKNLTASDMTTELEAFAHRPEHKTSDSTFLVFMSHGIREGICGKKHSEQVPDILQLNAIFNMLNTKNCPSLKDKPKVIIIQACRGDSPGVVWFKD
Target sequence (P29466 317-404 limits assumed): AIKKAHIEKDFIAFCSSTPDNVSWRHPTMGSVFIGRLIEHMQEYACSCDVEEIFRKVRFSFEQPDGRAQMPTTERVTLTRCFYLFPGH
Caspase-7 inhib: blocks human caspase-7 allosterically or competitively. Potency, µM (series often up to 57.5 µM), for the others: at the top dose activity change, negative = inhibition, actives largely listed as inhibitors. hit rate 0.02% among 75,000. P55210. recombinant caspase-7, Ac-DEVD-AFC fluorescence rate. AID 889; active means well fitted inhibition curve with a large enough effect in the main read-out, with a control signal flat, not every such curve was filed as active; inconclusive means small, poorly fitted or top-dose-only effect, or a change in a side signal; further: % of control where 0% means no effect
Target sequence (P55210 24-198 limits assumed): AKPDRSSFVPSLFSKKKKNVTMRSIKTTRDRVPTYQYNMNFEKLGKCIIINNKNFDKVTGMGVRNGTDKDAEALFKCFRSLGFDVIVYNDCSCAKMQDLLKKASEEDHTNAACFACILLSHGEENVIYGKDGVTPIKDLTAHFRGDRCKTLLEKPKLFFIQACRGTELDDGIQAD
Target sequence (P55210 207-303 limits assumed): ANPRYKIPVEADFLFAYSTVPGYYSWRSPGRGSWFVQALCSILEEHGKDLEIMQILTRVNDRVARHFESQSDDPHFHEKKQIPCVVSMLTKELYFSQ
USP2a inhib: inhibitors of human ubiquitin-specific protease USP2a; hit rate 0.1% among 60,000; AID 927; Potency, µM (highest dose often 38.3 µM), without a hit: at the highest dose activity change, negative = inhibition, hits mostly inhibitors; USP2a enzymatic assay, qHTS inhibition; further: nearly all actives have a fitted effect of over 60% in size
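Inhibition is measured in a cell-free coupled assay with 20 nM USP2 core, 20 nM Ub-PLA2 and 20 uM NBD C6-HPC, 2.5 h incubation. Activity normalized to NEM control.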
* = called active by the depositor; ! = not confirmed by another sample; [ ] = dose if it differs, or a comment. The full list was thinned out, with hits kept by preference. Unless noted, the call rests on the fitted dose curve; in most records, active means well fitted curve in the direction sought with a large enough effect; inconclusive means small, poorly fitted or top-dose-only effect, or another doubt; inactive means no such curve, though single readings can be large; an effect the other way counts as inactive or inconclusive. Potency means the concentration at half of the fitted maximal effect.

What do the screens show for `CC1CCC2C(=O)OC(CN3C(=O)c4ccccc4C3=O)CN2C1c1ccc(Br)cc1` (stereo not drawn)?
15-hLO inh: 0%[11.4 µM]; Casp1 inh: 0%[11.5 µM]; Caspase-7 inhib: -1%[11.5 µM]

How did CC(=O)N(CCCN(C)C)CCC(C)CCC=C(C)C (stereo not drawn) do in these assays?
15-hLO inh: -29%; 15-hLO-2 inh: 22%; Casp1 inh: -3%; Caspase-7 inhib: 0%; USP2a inhib: inconclusive

Results for COc1ccc(Cn2nnnc2C(c2cccs2)N2CCN(c3ccccc3)CC2)cc1 (stereo not drawn) ?
15-hLO inh: 3%; 15-hLO-2 inh: 0%; Casp1 inh: -3%; Caspase-7 inhib: -4%; USP2a inhib: 4%

How did Oc1cc(O)cc(/C=C/c2ccc(O)c(O)c2)c1 do in these assays?
15-hLO-2 inh: 4.5µM*

What do the screens show for `CCCC[C@@H]1CN2[C@H](c3ccc(Br)cc3)[C@@H](C)CC[C@H]2C(=O)O1`?
15-hLO inh: 16%[11.4 µM]; Casp1 inh: 2%[11.5 µM]; Caspase-7 inhib: 3%[11.5 µM]

Results for O=c1c(-c2cc(F)cc(F)c2)nc2cnc(N3CCNCC3)nc2n1CCc1ccccc1 ?
15-hLO inh: -9%; 15-hLO-2 inh: 42%; Caspase-7 inhib: inconclusive; USP2a inhib: 105%

How did CCc1ccc(C2C(C#N)=C(N)SC(N)=C2C#N)cc1 do in these assays?
15-hLO inh: 0.63µM*; 15-hLO-2 inh: inconclusive; Casp1 inh: -5%; Caspase-7 inhib: -3%; USP2a inhib: -10%[7.66 µM]

What do the screens show for `O=C(NC(NC(=S)Nc1ccccc1)C(Cl)(Cl)Cl)c1cccc(Cl)c1` (stereo not drawn)?
15-hLO-2 inh: 25µM*

Results for Nc1c(NCCN2CCOCC2)c2ccccc2oc1=O ?
15-hLO inh: 1.6µM*; 15-hLO-2 inh: 43%; Casp1 inh: 3%; Caspase-7 inhib: 0%; USP2a inhib: -1%

Results for CCn1c(Cc2ccccc2)nnc1SCC(=O)Nc1nc2ccccc2s1 ?
15-hLO inh: 25µM*; 15-hLO-2 inh: -8%; Casp1 inh: 0%; Caspase-7 inhib: -3%; USP2a inhib: 9%

How did CSc1nnc2n(-c3ccccc3)c(=O)c3c4c(sc3n12)CCC4 do in these assays?
15-hLO inh: 2.5µM*; 15-hLO-2 inh: 4%; Casp1 inh: 1%; Caspase-7 inhib: -1%; USP2a inhib: 7%

What do the screens show for `Nc1ccn([C@@H]2CC[C@H](CO)O2)c(=O)n1`?
15-hLO inh: -3%[25.6 µM]; 15-hLO-2 inh: 3%[25.6 µM]; Casp1 inh: -2%[25.7 µM]; Caspase-7 inhib: 0%[25.7 µM]; USP2a inhib: -1%[17.1 µM]

What do the screens show for `COC(=O)C/C=C\[C@@H](C)[C@@H](/C=N\OCC[C@H]1C=C[C@H](OC(C)=O)[C@@H](COC(C)=O)O1)NS(=O)(=O)c1ccc(C)cc1`?
15-hLO inh: 10%[11.4 µM]; Casp1 inh: 1%[11.5 µM]; Caspase-7 inhib: -1%[11.5 µM]

How did Nc1nc(=O)n(C2OC(CO)C(O)C2O)cc1Cl (stereo not drawn) do in these assays?
15-hLO inh: 5%; 15-hLO-2 inh: 1%; Casp1 inh: -2%; Caspase-7 inhib: 1%; USP2a inhib: -4%

What do the screens show for `COC(=O)c1ccc(CC(=O)c2c(C)cc(O)cc2O)o1`?
15-hLO inh: 25µM*; 15-hLO-2 inh: 4%; Casp1 inh: -4%; Caspase-7 inhib: -4%; USP2a inhib: 7%

How did CCOC(=O)CC(=O)CSc1nc2c(sc(=S)n2-c2ccccc2)c(=O)[nH]1 do in these assays?
15-hLO inh: -11%; 15-hLO-2 inh: -12%; Casp1 inh: -3%; Caspase-7 inhib: -8%; USP2a inhib: inconclusive

What do the screens show for `O=C1c2ccccc2C(=O)c2c(O)c(O)cc(O)c21`?
15-hLO inh: 5µM*; 15-hLO-2 inh: -8%; Casp1 inh: -2%; Caspase-7 inhib: -24%; USP2a inhib: -84%

Results for O=C(NCCN1CCCC1)c1ccc(-n2c(=O)c(=O)[nH]c3ccccc32)cc1 ?
15-hLO inh: -4%; Casp1 inh: -2%; Caspase-7 inhib: 0%

Results for N#Cc1c2c(c(=S)n(-c3ccccc3)c1N)CCCC2 ?
15-hLO inh: 1.6µM*; 15-hLO-2 inh: -23%; Caspase-7 inhib: inconclusive; USP2a inhib: 57%[7.66 µM]

What do the screens show for `COC(=O)c1ccc(C(NC(=O)OCc2ccccc2)/C(=C/[C@@H](C)C(=O)NC2CCCCC2)c2cccnc2)cc1` (stereo partly drawn)?
15-hLO inh: -14%; 15-hLO-2 inh: 49%; Casp1 inh: -1%; Caspase-7 inhib: -4%

What do the screens show for `CC(=O)Nc1nc2ncc(C=O)nc2c(=O)[nH]1`?
15-hLO inh: -5%[11.4 µM]; 15-hLO-2 inh: -8%[11.4 µM]; Casp1 inh: -3%[11.5 µM]; Caspase-7 inhib: -4%[11.5 µM]

What do the screens show for `NC(=NC1C2CC3CC(C2)CC1C3)Nc1ccc(I)cc1` (stereo not drawn)?
15-hLO inh: 0%[25.6 µM]; 15-hLO-2 inh: 26%; Casp1 inh: 0%; Caspase-7 inhib: 1%

Results for C[C@@H](/C=C\c1cccc(Oc2ccc(F)cc2)c1)N(O)C(N)=O ?
15-hLO inh: 10µM*; 15-hLO-2 inh: -23%; Casp1 inh: 3%; Caspase-7 inhib: -6%; USP2a inhib: 4%

What do the screens show for `CCOC(=O)N/N=C1/C[C@@H](O)[C@@H](O)[C@@H]2[C@@H]3C(=O)N(C4CCCCC4)C(=O)[C@H]3CC[C@@H]12`?
15-hLO inh: 17%[11.4 µM]; Casp1 inh: -1%[11.5 µM]; Caspase-7 inhib: -1%[11.5 µM]

How did CC(C)C1=CC2=CC[C@@H]3[C@@](C)(C(=O)O)CCC[C@]3(C)C2CC1 (stereo partly drawn) do in these assays?
15-hLO inh: 7.9µM*; 15-hLO-2 inh: 0%; Casp1 inh: 0%; Caspase-7 inhib: 0%

What do the screens show for `COc1cccc(-c2nc(N(C)Cc3ccco3)c3ccccc3n2)c1`?
15-hLO inh: 10µM*; 15-hLO-2 inh: -14%; Casp1 inh: -15%; Caspase-7 inhib: -23%; USP2a inhib: -30%

Results for FC(F)(F)c1cc(-c2ccco2)nc(NCc2ccco2)n1 ?
15-hLO inh: -28%; Casp1 inh: -9%; Caspase-7 inhib: -8%; USP2a inhib: -6%

What do the screens show for `Cc1c(C(=O)NC(=S)Nc2ccc(NC(=O)c3cccs3)cc2)oc2ccccc12`?
15-hLO-2 inh: 7.9µM*

Results for COCCN(CCOC)c1nc(C)nc2c1nc(-c1ccccc1)n2CCCN1CCCCC1C (stereo not drawn) ?
15-hLO inh: 5%; 15-hLO-2 inh: 1%; Casp1 inh: -1%; Caspase-7 inhib: -3%

What do the screens show for `COc1ccc(CN(Cc2cc3cc4c(cc3[nH]c2=O)OCO4)C(=O)NC2CCCCC2)cc1`?
15-hLO inh: 16µM*; 15-hLO-2 inh: 9%[11.4 µM]; Casp1 inh: -6%; Caspase-7 inhib: -3%

What do the screens show for `c1ccc2c(c1)Cc1cc3cc4c(cc3nc1-2)OCO4`?
15-hLO-2 inh: -9%; Casp1 inh: -10%; Caspase-7 inhib: -26%

Results for CC(C)(C)c1nn(-c2ccccc2)c2[nH]c(=O)c(CNc3ccc4c(c3)OCCO4)cc12 ?
15-hLO-2 inh: -6%

Results for O=C(Nc1nc(-c2ccccc2)cs1)c1cccs1 ?
15-hLO inh: 13µM*; 15-hLO-2 inh: 35%; Casp1 inh: -4%; Caspase-7 inhib: -4%; USP2a inhib: 5%
